In article PMC7862700, “An all-to-all approach to the identification of sequence-specific readers for epigenetic DNA modifications on cytosine”:

What was measured:
Test in all cases: DAPPL (digital affinity profiling via proximity ligation, sequencing); 10 mM Tris-HCl pH 7.5, 50 mM NaCl, 1 mM DTT, 4% glycerol, room temperature, 30 min; GST-TFs on glutathione beads, 16-mer random dsDNA library, 0.1% formaldehyde crosslink after washing; high values mean tight binding
Conditions in all cases: protein: recombinant; tags: N-terminal GST; dsDNA, one strand shown
ELK1 = molecular target: T1, ELK1 (Homo sapiens, UniProt P19419 1-428)
T1 sequence: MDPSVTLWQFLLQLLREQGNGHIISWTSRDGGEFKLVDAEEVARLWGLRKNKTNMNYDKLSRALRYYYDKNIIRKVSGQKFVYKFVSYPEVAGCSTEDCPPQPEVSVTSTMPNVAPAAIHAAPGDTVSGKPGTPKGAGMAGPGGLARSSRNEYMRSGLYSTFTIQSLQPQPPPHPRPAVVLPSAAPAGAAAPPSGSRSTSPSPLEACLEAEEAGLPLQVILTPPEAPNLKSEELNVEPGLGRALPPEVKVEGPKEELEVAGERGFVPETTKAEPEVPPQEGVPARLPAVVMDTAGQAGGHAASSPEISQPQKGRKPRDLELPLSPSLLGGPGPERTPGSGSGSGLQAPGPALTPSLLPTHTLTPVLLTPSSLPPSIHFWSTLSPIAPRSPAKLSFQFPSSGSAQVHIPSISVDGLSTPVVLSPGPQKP
In short: (§1)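 GST fusions of human transcription factors were expressed in yeast and captured with glutathione beads. Once given DNA barcodes and pooled alongside a tag-only sample, they were incubated for 30 min at room temperature with 200 nmole of a random double-stranded 16-mer DNA library in Tris/NaCl/DTT/glycerol buffer, then washed, crosslinked (0.1% formaldehyde), proximity-ligated, PCR-amplified and sequenced on an Illumina NextSeq500. The binding signal of each hexamer is its read frequency for a factor divided by its frequency for the tag-only sample.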

GABPA = molecular target: T2, GABPA (Homo sapiens, UniProt Q06546 1-454)
T2 sequence: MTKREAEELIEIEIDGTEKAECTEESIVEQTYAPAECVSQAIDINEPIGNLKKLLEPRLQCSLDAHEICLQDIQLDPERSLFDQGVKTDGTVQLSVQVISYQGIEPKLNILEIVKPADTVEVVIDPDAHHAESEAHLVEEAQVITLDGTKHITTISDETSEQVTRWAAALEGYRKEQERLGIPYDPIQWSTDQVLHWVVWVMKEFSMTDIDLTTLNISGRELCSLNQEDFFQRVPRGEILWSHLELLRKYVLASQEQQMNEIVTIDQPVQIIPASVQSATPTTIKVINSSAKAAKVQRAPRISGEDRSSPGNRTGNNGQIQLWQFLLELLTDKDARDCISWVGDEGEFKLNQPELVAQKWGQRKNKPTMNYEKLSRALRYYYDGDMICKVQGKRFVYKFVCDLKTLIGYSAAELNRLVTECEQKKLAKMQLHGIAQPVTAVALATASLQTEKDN
In short: as §1

SPIB = SPIB (Homo sapiens, UniProt Q01892 1-262)
In short: as §1

ELK3 = molecular target: T3, ELK3 (Homo sapiens, UniProt P41970 1-407)
T3 sequence: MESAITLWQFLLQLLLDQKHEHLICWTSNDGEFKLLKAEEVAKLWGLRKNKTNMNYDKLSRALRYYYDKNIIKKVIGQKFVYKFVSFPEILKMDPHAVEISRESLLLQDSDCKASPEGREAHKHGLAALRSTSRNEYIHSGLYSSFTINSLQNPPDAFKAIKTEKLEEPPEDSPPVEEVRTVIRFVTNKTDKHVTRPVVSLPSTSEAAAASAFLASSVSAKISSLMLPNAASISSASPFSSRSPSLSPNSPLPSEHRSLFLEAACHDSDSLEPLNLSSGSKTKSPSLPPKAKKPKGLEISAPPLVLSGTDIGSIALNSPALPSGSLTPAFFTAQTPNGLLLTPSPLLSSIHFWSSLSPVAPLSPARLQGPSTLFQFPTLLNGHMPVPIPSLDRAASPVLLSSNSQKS
In short: as §1

ETV5 = ETV5 (Homo sapiens, UniProt P41161 1-510)
In short: as §1

ELK4 = molecular target: T4, ELK4 (Homo sapiens, UniProt P28324-2 1-405)
T4 sequence: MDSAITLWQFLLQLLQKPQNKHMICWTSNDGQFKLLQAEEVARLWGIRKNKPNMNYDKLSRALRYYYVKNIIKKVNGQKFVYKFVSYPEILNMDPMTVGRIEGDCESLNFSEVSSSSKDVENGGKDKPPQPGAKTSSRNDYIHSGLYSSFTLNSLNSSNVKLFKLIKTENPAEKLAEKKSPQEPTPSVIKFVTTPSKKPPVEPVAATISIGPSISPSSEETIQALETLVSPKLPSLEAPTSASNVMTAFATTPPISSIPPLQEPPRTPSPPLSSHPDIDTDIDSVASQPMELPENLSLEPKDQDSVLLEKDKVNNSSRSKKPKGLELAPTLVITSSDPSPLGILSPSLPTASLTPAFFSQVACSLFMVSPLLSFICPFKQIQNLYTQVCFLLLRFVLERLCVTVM
In short: as §1

ELF3 = molecular target: T5, ELF3 (Homo sapiens, UniProt P78545 1-371)
T5 sequence: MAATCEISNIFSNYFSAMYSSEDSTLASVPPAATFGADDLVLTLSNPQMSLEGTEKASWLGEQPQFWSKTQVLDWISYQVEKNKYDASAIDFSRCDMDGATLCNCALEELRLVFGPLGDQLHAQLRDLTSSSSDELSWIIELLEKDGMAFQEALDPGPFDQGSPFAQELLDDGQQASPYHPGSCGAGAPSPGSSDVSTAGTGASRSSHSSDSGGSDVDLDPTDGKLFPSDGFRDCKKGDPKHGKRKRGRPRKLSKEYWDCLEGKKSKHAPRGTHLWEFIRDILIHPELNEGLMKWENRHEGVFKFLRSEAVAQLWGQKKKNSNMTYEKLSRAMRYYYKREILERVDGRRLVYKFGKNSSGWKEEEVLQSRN
In short: as §1

ETV1 = ETV1 (Homo sapiens, UniProt P50549 1-477)
In short: as §1

ETV3L = molecular target: T6, ETV3L (Homo sapiens, UniProt Q6ZN32 1-361)
T6 sequence: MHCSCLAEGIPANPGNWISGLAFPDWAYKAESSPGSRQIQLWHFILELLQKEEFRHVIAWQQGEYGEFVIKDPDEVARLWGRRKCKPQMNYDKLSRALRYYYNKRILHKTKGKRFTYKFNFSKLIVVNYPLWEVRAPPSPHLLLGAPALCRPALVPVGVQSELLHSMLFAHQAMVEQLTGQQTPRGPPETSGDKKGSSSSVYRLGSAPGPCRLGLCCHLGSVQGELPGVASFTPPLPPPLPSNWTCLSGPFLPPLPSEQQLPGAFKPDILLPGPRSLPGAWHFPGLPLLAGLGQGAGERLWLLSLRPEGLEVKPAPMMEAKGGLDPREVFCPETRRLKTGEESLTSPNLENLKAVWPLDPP
In short: as §1

ETS2 = molecular target: T7, ETS2 (Homo sapiens, UniProt P15036 1-469)
T7 sequence: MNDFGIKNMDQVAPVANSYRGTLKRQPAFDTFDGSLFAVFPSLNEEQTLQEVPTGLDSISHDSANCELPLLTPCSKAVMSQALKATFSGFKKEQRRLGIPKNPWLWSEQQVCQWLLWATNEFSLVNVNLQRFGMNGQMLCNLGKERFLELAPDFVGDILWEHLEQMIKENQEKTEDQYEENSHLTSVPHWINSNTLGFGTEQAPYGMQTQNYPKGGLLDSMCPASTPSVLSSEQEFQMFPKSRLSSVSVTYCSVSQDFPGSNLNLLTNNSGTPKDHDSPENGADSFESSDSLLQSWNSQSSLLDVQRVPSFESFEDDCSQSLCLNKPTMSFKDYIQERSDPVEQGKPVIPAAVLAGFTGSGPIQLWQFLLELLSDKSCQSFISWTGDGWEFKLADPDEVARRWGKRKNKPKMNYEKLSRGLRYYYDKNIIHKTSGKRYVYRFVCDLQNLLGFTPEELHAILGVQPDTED
In short: as §1

SPDEF = molecular target: T8, SPDEF (Homo sapiens, UniProt O95238 1-335)
T8 sequence: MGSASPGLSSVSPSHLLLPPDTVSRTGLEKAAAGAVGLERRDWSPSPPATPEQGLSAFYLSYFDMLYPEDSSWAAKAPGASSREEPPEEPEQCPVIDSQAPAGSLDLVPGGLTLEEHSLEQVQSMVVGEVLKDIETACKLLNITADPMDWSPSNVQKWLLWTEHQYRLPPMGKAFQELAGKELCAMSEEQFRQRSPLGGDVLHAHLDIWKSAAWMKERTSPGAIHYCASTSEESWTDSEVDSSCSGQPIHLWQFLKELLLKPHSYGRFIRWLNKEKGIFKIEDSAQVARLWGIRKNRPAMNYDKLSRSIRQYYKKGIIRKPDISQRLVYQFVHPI
In short: as §1

ETV7 = molecular target: T9, ETV7 (Homo sapiens, UniProt Q9Y603 1-341)
T9 sequence: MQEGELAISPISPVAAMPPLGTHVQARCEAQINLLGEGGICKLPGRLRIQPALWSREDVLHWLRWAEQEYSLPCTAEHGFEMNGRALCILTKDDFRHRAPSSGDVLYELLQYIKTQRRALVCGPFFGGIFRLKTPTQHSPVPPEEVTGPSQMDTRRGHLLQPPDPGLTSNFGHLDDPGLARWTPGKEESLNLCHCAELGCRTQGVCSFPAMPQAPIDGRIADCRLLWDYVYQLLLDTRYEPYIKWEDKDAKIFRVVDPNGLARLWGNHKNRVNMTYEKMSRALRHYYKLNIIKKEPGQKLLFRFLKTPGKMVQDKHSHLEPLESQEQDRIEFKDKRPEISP
In short: as §1

ETV3 = molecular target: T10, ETV3 (Homo sapiens, UniProt P41162-2 1-143)
T10 sequence: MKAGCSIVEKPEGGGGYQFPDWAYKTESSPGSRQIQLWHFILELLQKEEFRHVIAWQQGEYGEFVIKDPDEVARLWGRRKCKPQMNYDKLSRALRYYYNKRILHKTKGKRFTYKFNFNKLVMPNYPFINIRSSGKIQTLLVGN
In short: as §1

ETV6 = ETV6 (Homo sapiens, UniProt P41212 1-452)
In short: as §1

ERG = molecular target: T11, ERG (Homo sapiens, UniProt P11308 1-479)
T11 sequence: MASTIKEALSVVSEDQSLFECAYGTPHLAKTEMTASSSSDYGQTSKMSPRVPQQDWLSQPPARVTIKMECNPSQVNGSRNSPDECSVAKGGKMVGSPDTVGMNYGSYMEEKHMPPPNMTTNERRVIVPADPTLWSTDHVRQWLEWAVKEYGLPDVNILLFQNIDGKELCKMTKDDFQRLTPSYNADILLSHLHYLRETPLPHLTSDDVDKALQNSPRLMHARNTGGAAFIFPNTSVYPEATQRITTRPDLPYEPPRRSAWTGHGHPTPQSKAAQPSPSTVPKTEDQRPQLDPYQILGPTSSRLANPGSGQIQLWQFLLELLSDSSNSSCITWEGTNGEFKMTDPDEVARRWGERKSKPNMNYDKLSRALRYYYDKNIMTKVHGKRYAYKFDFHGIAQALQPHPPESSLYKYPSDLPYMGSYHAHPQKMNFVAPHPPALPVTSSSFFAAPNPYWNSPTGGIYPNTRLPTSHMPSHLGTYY
In short: as §1

FEV = molecular target: T12, FEV (Homo sapiens, UniProt Q99581 1-238)
T12 sequence: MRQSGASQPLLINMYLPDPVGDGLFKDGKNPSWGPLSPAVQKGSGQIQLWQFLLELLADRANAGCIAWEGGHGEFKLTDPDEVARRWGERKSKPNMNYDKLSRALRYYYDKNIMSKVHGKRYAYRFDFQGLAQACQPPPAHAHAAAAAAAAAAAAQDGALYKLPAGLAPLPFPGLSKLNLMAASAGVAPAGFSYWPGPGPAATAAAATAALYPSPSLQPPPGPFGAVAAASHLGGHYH
In short: as §1

ELF4 = ELF4 (Homo sapiens, UniProt Q99607 1-663)
In short: as §1

Sequence of ETV1 (P50549 whole entry): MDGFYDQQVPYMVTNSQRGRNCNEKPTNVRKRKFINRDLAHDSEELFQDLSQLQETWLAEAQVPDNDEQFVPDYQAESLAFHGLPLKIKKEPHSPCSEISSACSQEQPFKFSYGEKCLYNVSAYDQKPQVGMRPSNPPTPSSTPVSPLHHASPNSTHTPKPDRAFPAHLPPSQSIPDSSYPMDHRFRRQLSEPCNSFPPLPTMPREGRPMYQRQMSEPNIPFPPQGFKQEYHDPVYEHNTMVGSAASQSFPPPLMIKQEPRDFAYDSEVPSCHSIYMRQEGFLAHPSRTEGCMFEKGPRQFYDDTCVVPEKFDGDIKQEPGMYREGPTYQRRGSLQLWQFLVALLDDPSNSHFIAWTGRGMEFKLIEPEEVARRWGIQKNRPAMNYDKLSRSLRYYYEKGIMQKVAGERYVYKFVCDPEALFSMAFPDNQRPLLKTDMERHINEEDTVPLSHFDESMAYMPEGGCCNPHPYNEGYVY
Sequence of ETV5 (P41161 whole entry): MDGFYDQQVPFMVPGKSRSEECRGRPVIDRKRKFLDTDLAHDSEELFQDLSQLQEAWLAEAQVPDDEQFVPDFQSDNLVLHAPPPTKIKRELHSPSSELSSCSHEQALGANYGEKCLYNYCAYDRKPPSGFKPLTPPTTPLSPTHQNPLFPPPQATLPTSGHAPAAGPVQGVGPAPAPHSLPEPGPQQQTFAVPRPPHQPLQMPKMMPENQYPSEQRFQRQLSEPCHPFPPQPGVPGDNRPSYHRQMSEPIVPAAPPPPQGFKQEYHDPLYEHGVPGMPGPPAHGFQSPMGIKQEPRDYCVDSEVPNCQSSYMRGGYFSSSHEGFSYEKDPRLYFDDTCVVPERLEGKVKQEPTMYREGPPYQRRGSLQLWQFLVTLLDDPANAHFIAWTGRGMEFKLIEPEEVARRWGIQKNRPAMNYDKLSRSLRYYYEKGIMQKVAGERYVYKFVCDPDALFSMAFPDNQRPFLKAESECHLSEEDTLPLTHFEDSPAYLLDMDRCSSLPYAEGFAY
Sequence of ELF4 (Q99607 whole entry): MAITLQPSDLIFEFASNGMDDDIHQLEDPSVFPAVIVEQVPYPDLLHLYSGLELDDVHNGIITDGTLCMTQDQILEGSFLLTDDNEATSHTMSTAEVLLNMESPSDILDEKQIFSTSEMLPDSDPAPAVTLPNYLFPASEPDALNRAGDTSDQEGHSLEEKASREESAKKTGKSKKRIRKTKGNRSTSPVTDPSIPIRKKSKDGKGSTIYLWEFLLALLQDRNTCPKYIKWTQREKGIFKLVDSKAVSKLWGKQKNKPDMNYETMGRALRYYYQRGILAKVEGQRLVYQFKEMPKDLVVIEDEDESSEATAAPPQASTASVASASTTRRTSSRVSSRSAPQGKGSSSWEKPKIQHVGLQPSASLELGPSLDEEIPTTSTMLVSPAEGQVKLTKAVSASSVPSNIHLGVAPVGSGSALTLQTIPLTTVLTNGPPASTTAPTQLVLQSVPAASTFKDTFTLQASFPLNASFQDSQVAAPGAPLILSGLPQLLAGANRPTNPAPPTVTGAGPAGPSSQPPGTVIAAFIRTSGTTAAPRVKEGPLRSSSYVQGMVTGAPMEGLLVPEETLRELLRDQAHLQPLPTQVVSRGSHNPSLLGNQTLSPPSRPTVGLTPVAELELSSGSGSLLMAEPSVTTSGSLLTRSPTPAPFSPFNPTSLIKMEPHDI
Sequence of ETV6 (P41212 whole entry): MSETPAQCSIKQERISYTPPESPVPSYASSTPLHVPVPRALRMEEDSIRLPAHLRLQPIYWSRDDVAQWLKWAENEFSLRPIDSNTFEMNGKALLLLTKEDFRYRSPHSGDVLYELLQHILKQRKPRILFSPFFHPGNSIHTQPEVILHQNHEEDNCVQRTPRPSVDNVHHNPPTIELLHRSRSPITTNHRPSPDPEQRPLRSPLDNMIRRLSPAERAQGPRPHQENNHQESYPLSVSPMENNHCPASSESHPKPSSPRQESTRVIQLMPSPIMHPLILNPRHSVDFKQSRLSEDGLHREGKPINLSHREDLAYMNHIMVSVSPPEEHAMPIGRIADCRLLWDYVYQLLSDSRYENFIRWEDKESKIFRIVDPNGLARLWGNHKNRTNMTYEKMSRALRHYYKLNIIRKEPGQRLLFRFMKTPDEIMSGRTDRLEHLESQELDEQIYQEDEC
Sequence of SPIB (Q01892 whole entry): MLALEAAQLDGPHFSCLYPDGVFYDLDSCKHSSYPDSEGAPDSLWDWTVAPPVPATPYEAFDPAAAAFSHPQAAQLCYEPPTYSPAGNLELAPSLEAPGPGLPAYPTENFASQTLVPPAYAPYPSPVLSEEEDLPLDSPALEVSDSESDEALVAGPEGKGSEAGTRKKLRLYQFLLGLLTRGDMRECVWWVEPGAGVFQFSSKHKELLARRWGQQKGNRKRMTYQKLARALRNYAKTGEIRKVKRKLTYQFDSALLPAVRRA

| Sequence | binding signal (ELK1) | binding signal (GABPA) | binding signal (SPIB) | binding signal (ELK3) | binding signal (ETV5) | binding signal (ELK4) | binding signal (ELF3) | binding signal (ETV1) | binding signal (ETV3L) | binding signal (ETS2) | binding signal (SPDEF) | binding signal (ETV7) | binding signal (ETV3) | binding signal (ETV6) | binding signal (ERG) | binding signal (FEV) | binding signal (ELF4) |
| --- | --- | --- | --- | --- | --- | --- | --- | --- | --- | --- | --- | --- | --- | --- | --- | --- | --- |
| CGTTTG | 1.03 fold enrichment (6-mer frequency, TF over GST control) | 1.03 fold enrichment (6-mer frequency, TF over GST control) | 1.06 fold enrichment (6-mer frequency, TF over GST control) | 1 fold enrichment (6-mer frequency, TF over GST control) | 1.01 fold enrichment (6-mer frequency, TF over GST control) | 1.07 fold enrichment (6-mer frequency, TF over GST control) | 1.02 fold enrichment (6-mer frequency, TF over GST control) | 1.06 fold enrichment (6-mer frequency, TF over GST control) | 1 fold enrichment (6-mer frequency, TF over GST control) | 1.06 fold enrichment (6-mer frequency, TF over GST control) | 1.01 fold enrichment (6-mer frequency, TF over GST control) | 1.21 fold enrichment (6-mer frequency, TF over GST control) | 1.08 fold enrichment (6-mer frequency, TF over GST control) | 1.01 fold enrichment (6-mer frequency, TF over GST control) |  |  |  |
| CAGCAT | 1 fold enrichment (6-mer frequency, TF over GST control) | 1.03 fold enrichment (6-mer frequency, TF over GST control) |  | 1.19 fold enrichment (6-mer frequency, TF over GST control) | 1.04 fold enrichment (6-mer frequency, TF over GST control) |  | 1.07 fold enrichment (6-mer frequency, TF over GST control) | 1.06 fold enrichment (6-mer frequency, TF over GST control) | 1.03 fold enrichment (6-mer frequency, TF over GST control) | 1.03 fold enrichment (6-mer frequency, TF over GST control) | 1.05 fold enrichment (6-mer frequency, TF over GST control) | 1.01 fold enrichment (6-mer frequency, TF over GST control) |  |  | 1.03 fold enrichment (6-mer frequency, TF over GST control) | 1.04 fold enrichment (6-mer frequency, TF over GST control) | 1.05 fold enrichment (6-mer frequency, TF over GST control) |
